Hit rate of the full screen: of about 330,000 compounds, about 4,600 (1.4%) were called active.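 The calls were made as follows: active = inhibition of 40% or more at the single tested concentration; inactive = the rest.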 Many of the other results were omitted from the sample, so actives are more common in it than they were.

The nature of the assay: growth inhibitors of isogenic TIM10 control yeast, primary screen, counter-screen for tim10-1 yeast inhibitor project, luminescence, uHTS (AID 463195).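 Also: wild-type TIM10 isogenic control strain grown at permissive 25 °C; 0% = DMSO yeast wells and 100% = minimal medium wells without yeast.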 The settings on record: S. cerevisiae TIM10 strain growth, BacTiter-Glo luminescence, 24 h; at 10 µM; hits give high values.
For orientation: inhibition means the drop in the measured response relative to a control, in per cent. Regarding `Clc1cccc(-c2nc(NCC3CCCO3)c3ccccc3n2)c1` (configuration not stated), the inhibition was 26.8% (inactive).

For `CC(OC(=O)c1ccc(S(=O)(=O)N2CCOCC2)cc1)c1ccccc1` (configuration not stated), the inhibition was 10.1% (inactive).

`COCCNC(=O)C(OC(=O)c1cccs1)c1ccc(F)cc1` (configuration not stated): the inhibition is 10.9% (inactive).

As for `CCOC(=O)c1[nH]c2c(c1-c1ccccc1)C(=O)CC(c1ccc(Cl)cc1)C2` (configuration not stated), the inhibition was 3.98% (inactive).

As to `Cc1cccc(/C(N)=N/OC(=O)c2ccccc2Cl)c1`, the inhibition was 71.3% (active).

Take `COCCCN1C(=O)c2ccc(C(=O)OCC(=O)NCc3ccccc3OC)cc2C1=O`: the inhibition is 2.82% (inactive).

For the compound `O=c1oc(-c2ccccc2NS(=O)(=O)c2ccc(Cl)cc2)nc2ccccc12`, the inhibition is 59.4% (active).

For `Cc1cccc(N(CC(O)CN(C)C)S(=O)(=O)c2ccccc2)c1` (configuration not stated), the inhibition was 0.713% (inactive).

Take `C[C@H]1CN([C@@H](C)CO)C(=O)Cc2cc(NS(C)(=O)=O)ccc2O[C@@H]1CN(C)CC1CC1`: the inhibition was -6.97% (inactive).

Consider `CC(OC(=O)c1ccc2ccccc2n1)C(=O)c1ccccc1` (configuration not stated), for which the inhibition was 3.19% (inactive).

For `CCN(c1ccccc1)S(=O)(=O)c1ccc(N)cc1`, the inhibition was 8.8% (inactive).

With `O=C(N/N=C/c1ccc(O)c(O)c1)C1c2ccccc2Oc2ccccc21`, the inhibition was -9.32% (inactive).

For `COc1ccc(C(=O)Nc2sc(C)c(C)c2CN2CCOCC2)cc1`, the inhibition is 29% (inactive).

For the compound `N#CC1(C#N)C(C(=O)C23CC4CC(CC(C4)C2)C3)C12CCOCC2` (configuration not stated), the inhibition was 44.3% (active).

As for `S=C(NNC(=S)NC1CC2CCC1C2)NC1CC2C=CC1C2` (configuration not stated), the inhibition is 31.5% (inactive).

In the case of `CC1=C(C(=O)Nc2cc(C)ccn2)C(c2cnn(C)c2)C2=C(CC(c3ccccc3)CC2=O)N1` (configuration not stated), the inhibition is 6.51% (inactive).

With `CCc1ccc2c(c1)C1(NN=C(c3ccccc3)S1)C(=O)N2` (configuration not stated), the inhibition is 41.4% (active).

On to `COCCCC1CCN(C(=O)C2CCC(=O)N(C3CCCCCC3)C2)CC1` (configuration not stated), for which the inhibition is 2.49% (inactive).

With `CCOC(=O)C1=C(CSc2nccn2C)NC(=O)NC1c1ccc(OC)cc1` (configuration not stated), the inhibition was 9.58% (inactive).

Regarding `CC(=O)c1ccc(N2Cc3ccccc3C2)cc1`, the inhibition was 8.18% (inactive).

For `O=C(Nc1ccc2oc(-c3ccc4ccccc4c3)nc2c1)c1cccs1`, the inhibition is 0.529% (inactive).

Take `O=C(Nc1ccncc1)Nc1ccc(F)cc1`: the inhibition was -4.69% (inactive).

Turning to `CC(C)NC(=O)NC(=O)CSc1nnc(-c2ccccc2F)n1N`, the inhibition was 5.49% (inactive).

As to `COc1ccc2[nH]cc(CCN3C(=O)c4ccc(C(=O)O)cc4C3=O)c2c1`, the inhibition was -1.99% (inactive).

For the compound `Cc1[nH]c2ccccc2c1C(=O)CSCC(=O)O`, the inhibition is 13.1% (inactive).

As to `O=C(COC(=O)c1ccccc1Br)Nc1nnc(-c2ccccc2)o1`, the inhibition was -0.697% (inactive).

For the compound `CCOC(=O)CCCNC(=O)COC(=O)c1cc(Br)c(Br)s1`, the inhibition was 10.3% (inactive).

As for `COc1ccccc1C1=CC(=O)C[C@H](c2ccc(F)cc2)C1`, the inhibition is -15.1% (inactive).

For `Cc1ccc(-c2cn3cc([N+](=O)[O-])ccc3n2)cc1`, the inhibition was -29.9% (inactive).

`S=C(Nc1ccc(Br)cc1)NC1CCN(Cc2ccccc2)CC1`: the inhibition is -24.3% (inactive).

In the case of `CCc1c(C)[nH]c(=S)c(C#N)c1C`, the inhibition is 3.94% (inactive).

With `Cc1ccc2nc(-c3ccc(SCC(=O)Nc4cc(C)on4)nc3)[nH]c2c1`, the inhibition is 42.6% (active).

For the compound `O=C(Nc1cccc(Cl)c1)C1CCCN(c2cnccn2)C1` (configuration not stated), the inhibition is 42.8% (active).

On to `O=C(CCCN1CCc2[nH]c3ccc(F)cc3c2C1)c1ccc(F)cc1`, for which the inhibition is 14.8% (inactive).

Turning to `CCN(CC)c1ccc(/C=N/NC(=O)c2cnccn2)c(O)c1`, the inhibition was 44.5% (active).

As for `COC(=O)c1ccc(/C=C2/C(=O)Oc3ccccc32)cc1`, the inhibition is 25.7% (inactive).

In the case of `Clc1nc(NC2CCCC2)nc(N2CCOCC2)n1`, the inhibition is 11.4% (inactive).

Consider `O=C(CN1CCN(c2nc(-c3ccccc3)cs2)CC1)NCc1ccc2c(c1)OCO2`, for which the inhibition is 18.3% (inactive).

In the case of `O=C(COC(=O)c1ccc([N+](=O)[O-])cc1Cl)NC(=O)c1ccccc1`, the inhibition was -3.01% (inactive).

As to `O=C(NCCc1ccco1)c1nn(Cc2ccccc2)c(=O)c2ccccc12`, the inhibition was 2.63% (inactive).

As for `CC1CCC(NC(=O)C2c3ccccc3C(=O)N2Cc2ccc3c(c2)OCO3)CC1` (configuration not stated), the inhibition is 0.084% (inactive).

On to `CC(=O)c1c(Nc2ccccc2)sc(C(=O)c2ccccc2)c1C`, for which the inhibition was -7.77% (inactive).

Turning to `Cc1ccc2occ(/C=N/NC(=O)c3ccccc3C)c(=O)c2c1`, the inhibition was 20.6% (inactive).

Take `CCCS(=O)(=O)N1CCN=C1SCc1cccc(F)c1`: the inhibition is -11.5% (inactive).

Regarding `Cc1ccc(S(=O)(=O)N(C)CC(=O)NCCc2c[nH]c3ccccc23)cc1`, the inhibition was -8.68% (inactive).

On to `Nc1cc(OC(=O)c2ccccc2Br)nn1S(=O)(=O)c1ccccc1`, for which the inhibition was 46.5% (active).

With `CCCN1CCn2c3c(c4cc(Br)ccc42)CCCC31` (configuration not stated), the inhibition is 6.43% (inactive).

As to `COc1ccc2c(CN3CCN(S(=O)(=O)c4cccs4)CC3)cc(=O)oc2c1`, the inhibition was 52.4% (active).

`O=C(CCC1CCCN(C(=O)c2ccc(F)c(F)c2)C1)N1CCN(c2ccccn2)CC1` (configuration not stated): the inhibition is 13.4% (inactive).

As for `COc1ccc(CCNC(=O)CSc2nnc(-c3cccc(F)c3)o2)cc1OC`, the inhibition was 1.74% (inactive).

For the compound `COC(=O)Cc1c(O)ccn(Cc2cccc(C(F)(F)F)c2)c1=O`, the inhibition was 11.1% (inactive).

For `Cc1cccc(NC(=S)NCc2ccc3[nH]c4c(c3c2)CCCC4)c1`, the inhibition is 42.9% (active).

For the compound `Cc1ccc(NC(=O)c2cc(-c3ccccc3O)n[nH]2)cc1C`, the inhibition was 0.905% (inactive).

Turning to `O=C(O)C1C2CC2CN1C(=O)c1ccc(Cl)cc1Cl` (configuration not stated), the inhibition was -17.4% (inactive).

With `OC(c1ccccc1)c1nccn1Cc1ccccc1` (configuration not stated), the inhibition is 8.31% (inactive).

Take `CCc1ccc(NC(=O)NC(C)c2ccc3c(c2)OCO3)cc1` (configuration not stated): the inhibition is 6.53% (inactive).

In the case of `CN(C(=O)CSc1nnc(N)s1)c1c(N)n(Cc2ccccc2)c(=O)[nH]c1=O`, the inhibition is 10.2% (inactive).

As for `N/C(=N\OC(=O)Nc1ccc(Cl)c(Cl)c1)c1ncc(C(F)(F)F)cc1Cl`, the inhibition is 71.5% (active).

Turning to `O=c1c2ccccc2nnn1CSc1nc2sc3c(c2c(=O)n1CC1CCCO1)CCC3` (configuration not stated), the inhibition is 25.8% (inactive).

`O=C1c2ccccc2C(=O)c2c1cccc2N1CCN(Cc2ccccc2)CC1`: the inhibition is 41.3% (active).

On to `O=C1c2ccccc2C(=O)c2c1cccc2N1CCN(CCO)CC1`, for which the inhibition is 12.2% (inactive).

For the compound `COc1ccc(CCNC(=O)COC(=O)Cc2cccc(F)c2)cc1`, the inhibition was 7.57% (inactive).

With `O=C1c2ccccc2C(=O)N1CC1c2ccccc2CCN1S(=O)(=O)c1ccccc1` (configuration not stated), the inhibition is 40.3% (active).

As for `CCC1=NN(C(=O)Cc2ccc([N+](=O)[O-])cc2)C(O)(c2ccc(Br)cc2)C1` (configuration not stated), the inhibition is 27% (inactive).

Take `N#C/C(=C\c1ccccc1C(F)(F)F)C(=O)Nc1ccccc1F`: the inhibition is 47.5% (active).

Take `CN(CC(=O)NC(=O)Nc1ccccc1F)Cc1ccccc1`: the inhibition is 2.75% (inactive).

For the compound `N/C(=N\OC(=O)N1c2ccccc2Sc2ccccc21)c1ccc(Br)cc1`, the inhibition is -9.5% (inactive).

Regarding `COc1nc(NC2CCCCC2)nc(N2CCCCCC2)n1`, the inhibition was 40% (active).

`O=C1C2N=NN(CC(=O)N3N=C(c4cccc5ccccc45)CC3c3ccccc3)C2C(=O)N1c1ccccc1` (configuration not stated): the inhibition was 22.8% (inactive).

Turning to `O=C(Cn1nc(CNc2ccc(Cl)cc2)[n+]2c1CCCCC2)c1ccc(Cl)cc1`, the inhibition was -4.18% (inactive).

Regarding `O=C1Oc2ccccc2C(=O)/C1=C/c1ccccc1O`, the inhibition is 61.4% (active).

As to `O=C(Nc1ccc(NC(=O)c2cccs2)cc1)c1ccc2ccccc2c1`, the inhibition is -15.3% (inactive).

For `O=C(NCc1ccc2c(c1)OCO2)c1c(O)nc2sccn2c1=O`, the inhibition is 45% (active).

On to `Cc1ccc(N2C(=O)C3C4C=CC(CC4)C3C2=O)cc1Cl` (configuration not stated), for which the inhibition is 96.9% (active).

`COc1ccc(N2C(=O)NC(NS(=O)(=O)c3ccc(Cl)cc3)(C(F)(F)F)C2=O)cc1` (configuration not stated): the inhibition is 5.54% (inactive).

Consider `O=c1c(/C=N/O)coc2ccc(Cl)cc12`, for which the inhibition is -3.79% (inactive).

With `CN(C)C(=O)CCC(=O)N1CCCCC1C(=O)Nc1ccc(Oc2ccccc2F)cc1` (configuration not stated), the inhibition is 3.39% (inactive).

On to `COC(C[C@@H]1O[C@@H]1C(=O)[C@H](C)OCc1ccccc1)OC`, for which the inhibition was -11% (inactive).

Consider `CC(=O)N1C(C)c2ccccc2C(C)(C)CC12CCCCC2` (configuration not stated), for which the inhibition is 41.9% (active).

Regarding `COC(=O)[C@@H]1CC[C@H](C)[C@@H](c2ccc(C)cc2)N1C(=O)c1ccc(/C=N/O[C@H](C)c2cn([C@@H]3COC[C@H]3O)nn2)cc1`, the inhibition was -0.068% (inactive).

On to `S=c1[nH]nc(CSCc2ccc(Cl)cc2Cl)n1-c1ccccc1`, for which the inhibition is 38.8% (inactive).

As to `CCCn1nc(C(=O)NNC(=O)CCOc2ccccc2OCC)c2ccccc2c1=O`, the inhibition is 13.7% (inactive).

With `COc1ccc(Cn2c(=O)cc(C)[nH]c2=S)cc1`, the inhibition is 8.93% (inactive).

For `CCN(Cc1nc2ccccc2c(=O)[nH]1)Cc1cc(=O)oc2cc(C)c(C)cc12`, the inhibition was -2.16% (inactive).

Consider `Fc1cccc(Cl)c1CSc1ccc(-c2ccco2)nn1`, for which the inhibition is 46.6% (active).

`CCN(CC(=O)Nc1ccc2c(c1)OCCO2)Cc1cc(=O)oc2cc(C)c(C)cc12`: the inhibition is 2.82% (inactive).

On to `COc1ccc(C2CC(=O)Oc3ccc(C(C)(C)C)cc32)cc1` (configuration not stated), for which the inhibition was -0.738% (inactive).

As to `CC(=O)NCc1ccc(S(=O)(=O)NC2CCN(Cc3ccccc3)CC2)cc1`, the inhibition was 0.58% (inactive).

In the case of `CCOC(=O)c1ccc(N2C(=O)CC(N3CCC(C(=O)OCC)CC3)C2=O)cc1` (configuration not stated), the inhibition was 41.3% (active).

In the case of `COc1cccc(NC(=S)N(CCc2c(C)[nH]c3ccccc23)Cc2ccco2)c1`, the inhibition is 15.9% (inactive).

Consider `COc1cccc(-n2c(=S)sc3c(=O)n(-c4ccccc4C)c(SCC(=O)O)nc32)c1`, for which the inhibition is 8.02% (inactive).

For the compound `Cc1ccc(C(=O)Nc2ccc(C)c(S(=O)(=O)N(C)C)c2)s1`, the inhibition was 10.9% (inactive).

The values are drawn from PubChem BioAssay AID463195 (Sanford-Burnham Center for Chemical Genomics, 2010).
